Test results taken from PubChem BioAssay.
Calls of active or inactive are those of the source.

Legend:
[1] = A549 cell viability effects, profiling panel, calcein-AM fluorescence, 48 h, basal (AID 1162); details: higher = more signal
[2] = adipocyte viability effects, profiling panel, cell-based, 3T3-L1 adipocytes, calcein-AM fluorescence, 48 h, basal (AID 1163); details: 3T3-L1 adipocytes viability, higher = more signal
[3] = HepG2 cell viability effects, profiling panel, calcein-AM fluorescence, 48 h, basal (AID 1164); details: higher = more signal
[4] = MM1S cell viability effects, profiling panel, calcein-AM fluorescence, 48 h, basal (AID 1165); details: higher = more signal;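 further: viability of MM1S multiple myeloma cells under basal unstimulated conditions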
[5] = basal RPMI8226 viability, no added stimulus, profiling panel, cell-based, calcein-AM fluorescence, 48 h, PK04 Diversity Set (AID 1166); details: RPMI8226 myeloma viability, higher = more signal;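 further: cells grown under basal conditions without added stimulus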
[6] = basal HepG2 mitochondrial membrane potential changes, profiling panel, cell-based, JC-1 fluorescence, 24 h, 100 nL compound (AID 1167); details: higher = more signal
[7] = basal 3T3-L1 adipocyte mitochondrial potential changes, profiling panel, cell-based, JC-1 fluorescence, 3T3-L1 adipocytes, 24 h, 100 nL compound (AID 1168); details: JC-1 mitochondrial fluorescence, higher = more signal, called active from +8 up or from −8 down
[8] = basal RPMI8226 mitochondrial membrane potential changes, profiling panel, cell-based, JC-1 fluorescence, 24 h, 100 nL compound (AID 1169); details: RPMI8226 myeloma, JC-1 mitochondrial potential fluorescence, higher = more signal
[9] = basal MM1S mitochondrial membrane potential changes, profiling panel, cell-based, JC-1 fluorescence, 24 h, 100 nL compound (AID 1170); details: higher = more signal
[10] = A549 lung cancer cell viability effects, profiling panel, resazurin fluorescence, 24 h, PK04 Diversity Set (AID 1171); details: higher = more signal, called active from +8 up or from −8 down
Further: test concentration not given here.

SMILES | z-score [1] | z-score [2] | z-score [3] | z-score [4] | z-score [5] | z-score [6] | z-score [7] | z-score [8] | z-score [9] | z-score [10]
O=C(NN=C1C[C@@H](O)[C@@H](O)[C@@H]2[C@@H]3C(=O)N(c4ccc(F)cc4F)C(=O)[C@@H]3CC[C@H]12)OCc1ccccc1 | -0.299 | -0.198 | -1.39 | -0.46 | 0.707 | 0.344 | 0.533 (inactive) | 0.0563 | -0.741 | 1.88 (inactive)
CCOC(=O)[C@H](CC(C)C)NC(=O)CCC1CC(OC(=O)NCc2ccc3c(c2)OCO3)CC2(CCCC(COC(=O)NCCOC)O2)O1 (stereo not given in full) | 0.0414 | -0.453 | -0.0998 | -0.418 | 0.457 | 0.11 | 0.65 (inactive) | 0.413 | -0.359 | 0.689 (inactive)
CCOC(=O)[C@H](Cc1ccccc1)NC(=O)CCC1CC(OC(=O)NCc2ccc3c(c2)OCO3)CC2(CCCC(COC(=O)NCCOC)O2)O1 (stereo not given in full) | 0.58 | -0.182 | -0.971 | 1.05 | -1.56 | 0.724 | -0.844 (inactive) | -0.817 | -1.37 | 0.32 (inactive)
CC=CC1=C(CO)[C@H](O)[C@H]2O[C@H]2[C@@H]1O | -0.37 | 0.309 | 0.366 | -0.948 | -0.671 | -0.206 | 0.00909 (inactive) | -0.225 | -0.244 | -0.337 (inactive)
O=C1C=C[C@@H](O)[C@@H]2[C@@H]3C(=O)N(Cc4ccccc4)C(=O)[C@@H]3CC[C@@H]12 | 0.698 | 0.594 | 1.33 | -0.134 | -0.73 | 1.42 | -0.125 (inactive) | -0.057 | -0.05 | -0.754 (inactive)
CCOC(=O)[C@H](CC(C)C)NC(=O)CCC1CC(OC(=O)NCc2ccc3c(c2)OCO3)CC2(CCCC(COC(=O)NCCOc3ccccc3)O2)O1 (stereo not given in full) | -0.253 | -0.36 | -1.78 | -2.19 | -1.43 | -1.66 | 0.278 (inactive) | -0.879 | -0.0386 | 0.494 (inactive)
COC(=O)[C@H](C)NC(=O)CCC1CC(OC(=O)NCc2cccc3ccccc23)CC2(CCCC(COC(=O)NCCC(C)C)O2)O1 (stereo not given in full) | 0.505 | -0.0667 | -1.75 | -3.38 | -3.49 | -0.653 | 0.112 (inactive) | -0.51 | -1.82 | 0.236 (inactive)
CCOC(=O)[C@H](CC(C)C)NC(=O)CCC1CC(OC(=O)NCCc2ccc(F)cc2)CC2(CCCC(COC(=O)NCCCN3CCCC3=O)O2)O1 (stereo not given in full) | 0.332 | -1.03 | 0.0317 | -0.528 | -1.8 | -0.556 | -0.139 (inactive) | -0.912 | 0.131 | 0.601 (inactive)
Cc1cc2c(nc1C)CCCCN2CC(O)CN1CCCc2nc(-c3ccc(Br)cc3)ccc21 (stereo not given) | 1.54 | -0.829 | 1.62 | 0.322 | -0.697 | -0.814 | -0.16 (inactive) | 0.357 | -0.536 | -0.379 (inactive)
CON=C(C)CCN1CCCCc2nc(C)c(C)cc21 | 1.03 | -0.269 | 0.564 | -0.254 | 0.371 | -0.955 | -1.41 (inactive) | -0.174 | 0.289 | -0.0601 (inactive)
COc1ccc(COC(=O)NN=C2C[C@@H](O)[C@@H](O)[C@@H]3[C@@H]4C(=O)N([C@@H](C)c5ccccc5)C(=O)[C@@H]4CC[C@@H]23)cc1 | -0.173 | 0.0685 | -0.966 | 0.434 | -1.26 | -0.697 | -0.132 (inactive) | -0.189 | -0.369 | 0.0487 (inactive)
CC#CCOCCC=C1c2ccccc2[C@@H](OC)[C@@H]1C | 0.0337 | 0.182 | 0.788 | -2.36 | -0.234 | -0.19 | -0.669 (inactive) | -0.773 | -0.831 | 0.349 (inactive)
CO[C@H]1COC(=O)CC=C[C@H](C)[C@H](OC)COC(=O)[C@@H](C)NC(=O)CC=C[C@@H]1C | -0.42 | 0.269 | -0.642 | 0.0674 | 0.222 | -0.66 | -0.557 (inactive) | -0.283 | -0.248 | 0.691 (inactive)
C[C@@H]1C=CCC(=O)OC[C@H](C)C(=O)N[C@@H](Cc2ccccc2)C(=O)OC1 | -0.88 | 2.49 | 0.499 | -0.295 | -0.371 | 0.662 | 0.55 (inactive) | 0.803 | 0.382 | 0.168 (inactive)
CCc1cc2c(nc1CC)CCN(CCC(C)=NOC(C)CN1CCCCc3nc(C)c(C)cc31)C2 (stereo not given) | 0.115 | 0.97 | 0.101 | -2.89 | -0.51 | 6.12 | -1.02 (inactive) | -0.39 | -0.104 | 0.639 (inactive)
CCc1cc2c(nc1CC)CCN(CCC(C)=NOCC[C@@H]1C=C[C@H](OC(C)=O)[C@@H](COC(C)=O)O1)C2 | 0.34 | 0.63 | 0.679 | -0.47 | 0.123 | 1.45 | -1.32 (inactive) | 0.578 | -0.13 | 0.29 (inactive)
COC(=O)[C@H](C)NC(=O)CCC1CC(OC(=O)NCc2cccc3ccccc23)CC2(CCCC(COC(=O)NCc3cccc(C(F)(F)F)c3)O2)O1 (stereo not given in full) | 0.826 | -0.508 | -0.918 | -3.11 | -0.0274 | -0.707 | 0.733 (inactive) | -0.742 | -0.905 | -1.16 (inactive)
CO[C@@H]1COC(=O)[C@H](CCSC)NC(=O)CC=C[C@@H](C)COC(=O)[C@@H]2CCCN2C(=O)CC=C[C@H]1C | -0.25 | -0.094 | 0.182 | 0.105 | 0.339 | 0.754 | 0.579 (inactive) | -0.79 | 0.326 | 0.285 (inactive)
C[C@@H](c1ccccc1)N1C(=O)[C@H]2[C@H]3[C@H](O)[C@H](O)CC(=NOCc4ccccc4)[C@@H]3CC[C@H]2C1=O | 0.048 | -0.0375 | -0.628 | 0.67 | -2.15 | -0.265 | -0.985 (inactive) | -0.0343 | 0.645 | -0.273 (inactive)
O=C(NN=C1C[C@@H](O)[C@@H](O)[C@@H]2[C@@H]3C(=O)N(Cc4ccccc4)C(=O)[C@@H]3CC[C@H]12)OCc1ccccc1 | 0.614 | 0.52 | -0.604 | 0.881 | -0.256 | 0.846 | 0.415 (inactive) | -0.415 | -0.427 | 0.288 (inactive)
Cc1cc(C)c(-c2cc([C@H](C)ON=C[C@@H](C)[C@H](OCc3ccccc3)C(C)C)on2)c(C)c1 | 0.66 | -0.0328 | 0.163 | 0.682 | -0.234 | 3.57 | -0.508 (inactive) | -0.149 | -0.143 | -0.0597 (inactive)
O=C1C2=CC[C@H]3C(=O)N(C4CCCCC4)C(=O)[C@H]3[C@H]2[C@H](O)[C@@H]2O[C@H]12 | -3.85 | 1.13 | -4.38 | -3.05 | -3.91 | 0.771 | 2.71 (inactive) | -1.02 | -2.83 | -2.67 (inactive)
O=C1C[C@H](c2ccccc2)[C@H](c2ccc(Br)cc2)O1 | 1.43 | 0.172 | -0.0656 | 0.342 | 1.08 | 1.19 | 0.268 (inactive) | 0.563 | 0.891 | -0.317 (inactive)
CCOC(=O)[C@H](Cc1ccccc1)NC(=O)CCC1CC(OC(=O)NCCc2ccc(F)cc2)CC2(CCCC(COC(=O)NCCOc3ccccc3)O2)O1 (stereo not given in full) | 0.613 | -0.156 | 0.141 | -0.565 | -1.25 | 1.71 | 0.508 (inactive) | -0.218 | -0.123 | 0.264 (inactive)
O=C1CCCC=C1C(O)C1CCCCC1 (stereo not given) | -0.586 | -0.464 | -0.22 | 0.766 | -0.241 | -0.86 | -1.15 (inactive) | -0.121 | 0.327 | 0.436 (inactive)
CCOC(=O)CCN1C(=O)[C@H]2[C@H]3[C@H](O)[C@H](O)CC(=NOCC=C(C)CCC=C(C)C)[C@@H]3CC[C@H]2C1=O | -0.0606 | -0.218 | -0.124 | 0.232 | -0.0685 | -0.651 | -0.204 (inactive) | -0.225 | -0.251 | -0.23 (inactive)
CC(CCN1CCCCc2nc(C)c(C)cc21)=NOC[C@@H](O)[C@H]1O[C@@H]2OC(C)(C)O[C@@H]2[C@H]1O | -0.638 | -0.566 | -1.33 | -0.22 | -0.177 | -0.536 | -1.31 (inactive) | -0.0542 | -0.477 | 0.0214 (inactive)
C=CC[C@@H]1C=C[C@H](ON=C(C)CCN2CCCCc3nc(C)c(C)cc32)[C@@H](CO)O1 | 0.275 | -0.7 | -0.389 | 0.475 | -0.332 | -0.874 | -1.84 (inactive) | -0.174 | -0.514 | -0.421 (inactive)
O=C1[C@H]2[C@H]3[C@H](O)[C@H](O)CC(=NO[C@@H]4O[C@H](CO)[C@@H](O)[C@H](O)[C@H]4O)[C@@H]3CC[C@H]2C(=O)N1C1CCCCC1 | 0.646 | -0.235 | 0.521 | 0.547 | 0.776 | 1.09 | -0.229 (inactive) | 0.169 | -1.25 | -0.934 (inactive)
O=C1C2=CC[C@H]3C(=O)N(Cc4ccccc4)C(=O)[C@H]3[C@H]2[C@H](O)[C@@H]2O[C@H]12 | -0.77 | -0.238 | -4.47 | -3.28 | -3.83 | -2.12 | 1.02 (inactive) | -1.05 | -2.91 | 0.152 (inactive)
